Drawing on the supplement of paper PMC10849652, this text covers log2 fold change for 25 targets.

Targets with a hit are over-represented here; the source holds about 8,800 in all. About 0.5% of all pairs of compound and target were hits. Unmarked numbers belong to inactive results.

Chain of UniProt Q96K19 (Q96K19 whole entry, looked up): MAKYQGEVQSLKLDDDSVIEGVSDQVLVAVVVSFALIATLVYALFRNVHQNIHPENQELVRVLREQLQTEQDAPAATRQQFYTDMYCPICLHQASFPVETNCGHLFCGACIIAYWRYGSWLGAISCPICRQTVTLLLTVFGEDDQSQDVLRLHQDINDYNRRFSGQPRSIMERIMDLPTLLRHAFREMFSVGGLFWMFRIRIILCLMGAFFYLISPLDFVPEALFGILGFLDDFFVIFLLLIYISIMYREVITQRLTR
Chain of UniProt Q9UPW6 (Q9UPW6 whole entry, looked up): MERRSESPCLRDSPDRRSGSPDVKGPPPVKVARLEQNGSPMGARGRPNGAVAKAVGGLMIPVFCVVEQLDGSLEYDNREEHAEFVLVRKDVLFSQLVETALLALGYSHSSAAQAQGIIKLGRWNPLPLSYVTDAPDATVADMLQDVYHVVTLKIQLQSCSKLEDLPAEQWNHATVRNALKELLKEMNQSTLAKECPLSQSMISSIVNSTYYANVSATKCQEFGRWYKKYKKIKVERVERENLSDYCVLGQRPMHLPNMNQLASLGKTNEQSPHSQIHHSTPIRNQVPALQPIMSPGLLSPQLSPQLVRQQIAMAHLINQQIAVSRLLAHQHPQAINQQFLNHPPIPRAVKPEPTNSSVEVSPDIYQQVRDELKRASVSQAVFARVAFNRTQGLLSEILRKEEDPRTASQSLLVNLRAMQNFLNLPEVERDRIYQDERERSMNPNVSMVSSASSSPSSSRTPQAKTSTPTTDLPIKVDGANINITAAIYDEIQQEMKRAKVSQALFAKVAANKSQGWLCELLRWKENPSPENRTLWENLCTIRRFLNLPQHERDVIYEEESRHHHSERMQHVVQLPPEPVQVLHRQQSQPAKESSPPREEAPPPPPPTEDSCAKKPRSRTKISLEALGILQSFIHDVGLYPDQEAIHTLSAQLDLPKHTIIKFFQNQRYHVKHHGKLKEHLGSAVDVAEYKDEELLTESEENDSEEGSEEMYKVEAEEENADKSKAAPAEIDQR
Chain of UniProt Q7L0Q8 (Q7L0Q8 whole entry, looked up): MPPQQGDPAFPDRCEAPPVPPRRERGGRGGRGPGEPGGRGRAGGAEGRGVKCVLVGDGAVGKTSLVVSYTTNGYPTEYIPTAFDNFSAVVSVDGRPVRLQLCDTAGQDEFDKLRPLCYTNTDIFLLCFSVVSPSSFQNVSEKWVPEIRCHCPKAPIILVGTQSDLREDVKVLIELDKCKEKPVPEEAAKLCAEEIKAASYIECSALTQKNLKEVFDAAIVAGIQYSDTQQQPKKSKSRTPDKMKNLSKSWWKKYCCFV
Chain of UniProt O75582 (O75582 whole entry, looked up): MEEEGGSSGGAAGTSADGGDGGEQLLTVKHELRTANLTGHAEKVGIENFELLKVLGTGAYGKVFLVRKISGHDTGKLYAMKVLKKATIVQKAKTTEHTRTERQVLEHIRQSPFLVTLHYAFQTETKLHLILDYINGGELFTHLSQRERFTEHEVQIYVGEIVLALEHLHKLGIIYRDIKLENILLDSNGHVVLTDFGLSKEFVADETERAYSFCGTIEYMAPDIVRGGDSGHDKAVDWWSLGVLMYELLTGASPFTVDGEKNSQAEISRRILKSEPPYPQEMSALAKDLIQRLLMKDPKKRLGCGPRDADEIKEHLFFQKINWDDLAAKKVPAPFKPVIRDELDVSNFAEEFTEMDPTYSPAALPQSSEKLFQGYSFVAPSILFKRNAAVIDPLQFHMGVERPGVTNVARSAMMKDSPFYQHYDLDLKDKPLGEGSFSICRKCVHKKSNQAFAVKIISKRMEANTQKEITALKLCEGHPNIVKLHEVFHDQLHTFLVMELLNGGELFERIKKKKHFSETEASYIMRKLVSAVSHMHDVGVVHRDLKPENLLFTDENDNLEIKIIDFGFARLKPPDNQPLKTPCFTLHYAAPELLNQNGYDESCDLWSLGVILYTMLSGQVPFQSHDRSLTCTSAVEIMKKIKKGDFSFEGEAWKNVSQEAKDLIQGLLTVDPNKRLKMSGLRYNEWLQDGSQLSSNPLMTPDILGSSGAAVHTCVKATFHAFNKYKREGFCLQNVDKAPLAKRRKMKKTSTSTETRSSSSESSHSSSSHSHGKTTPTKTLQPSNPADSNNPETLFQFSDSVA
Chain of UniProt Q96E14 (Q96E14 whole entry, looked up): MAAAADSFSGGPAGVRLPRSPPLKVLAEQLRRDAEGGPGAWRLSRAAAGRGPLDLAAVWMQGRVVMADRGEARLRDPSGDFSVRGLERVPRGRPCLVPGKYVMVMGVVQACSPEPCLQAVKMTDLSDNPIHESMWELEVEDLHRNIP
Chain of UniProt P51812 (P51812 whole entry, looked up): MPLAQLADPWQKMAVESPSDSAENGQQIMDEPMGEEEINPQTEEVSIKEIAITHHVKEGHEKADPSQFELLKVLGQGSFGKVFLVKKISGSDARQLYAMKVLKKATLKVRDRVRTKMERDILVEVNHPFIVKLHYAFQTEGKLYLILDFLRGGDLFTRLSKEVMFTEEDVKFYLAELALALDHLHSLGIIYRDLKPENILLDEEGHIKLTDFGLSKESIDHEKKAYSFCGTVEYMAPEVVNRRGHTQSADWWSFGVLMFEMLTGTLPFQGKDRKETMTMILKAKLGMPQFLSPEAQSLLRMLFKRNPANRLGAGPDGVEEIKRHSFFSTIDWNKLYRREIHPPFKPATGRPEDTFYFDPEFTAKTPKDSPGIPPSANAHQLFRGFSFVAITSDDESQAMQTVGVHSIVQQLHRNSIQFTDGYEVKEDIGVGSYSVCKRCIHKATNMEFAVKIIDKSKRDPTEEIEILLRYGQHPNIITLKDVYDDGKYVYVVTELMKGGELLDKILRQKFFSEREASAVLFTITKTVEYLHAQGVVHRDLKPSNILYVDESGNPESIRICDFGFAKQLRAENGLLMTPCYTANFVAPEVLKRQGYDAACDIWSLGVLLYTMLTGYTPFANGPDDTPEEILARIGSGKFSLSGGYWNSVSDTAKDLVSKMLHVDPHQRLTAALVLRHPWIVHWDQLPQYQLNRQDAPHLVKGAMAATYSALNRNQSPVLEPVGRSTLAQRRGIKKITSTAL
Chain of UniProt Q99496 (Q99496 whole entry, looked up): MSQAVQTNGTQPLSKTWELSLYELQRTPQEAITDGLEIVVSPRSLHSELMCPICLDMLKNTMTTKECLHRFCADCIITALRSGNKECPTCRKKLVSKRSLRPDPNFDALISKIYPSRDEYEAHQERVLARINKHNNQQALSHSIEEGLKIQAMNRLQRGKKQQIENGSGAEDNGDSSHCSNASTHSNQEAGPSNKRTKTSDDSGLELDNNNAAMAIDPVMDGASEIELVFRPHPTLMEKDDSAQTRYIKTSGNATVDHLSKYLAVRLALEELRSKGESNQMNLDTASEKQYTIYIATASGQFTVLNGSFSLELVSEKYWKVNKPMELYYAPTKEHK
Chain of UniProt Q9NTN9 (Q9NTN9 whole entry, looked up): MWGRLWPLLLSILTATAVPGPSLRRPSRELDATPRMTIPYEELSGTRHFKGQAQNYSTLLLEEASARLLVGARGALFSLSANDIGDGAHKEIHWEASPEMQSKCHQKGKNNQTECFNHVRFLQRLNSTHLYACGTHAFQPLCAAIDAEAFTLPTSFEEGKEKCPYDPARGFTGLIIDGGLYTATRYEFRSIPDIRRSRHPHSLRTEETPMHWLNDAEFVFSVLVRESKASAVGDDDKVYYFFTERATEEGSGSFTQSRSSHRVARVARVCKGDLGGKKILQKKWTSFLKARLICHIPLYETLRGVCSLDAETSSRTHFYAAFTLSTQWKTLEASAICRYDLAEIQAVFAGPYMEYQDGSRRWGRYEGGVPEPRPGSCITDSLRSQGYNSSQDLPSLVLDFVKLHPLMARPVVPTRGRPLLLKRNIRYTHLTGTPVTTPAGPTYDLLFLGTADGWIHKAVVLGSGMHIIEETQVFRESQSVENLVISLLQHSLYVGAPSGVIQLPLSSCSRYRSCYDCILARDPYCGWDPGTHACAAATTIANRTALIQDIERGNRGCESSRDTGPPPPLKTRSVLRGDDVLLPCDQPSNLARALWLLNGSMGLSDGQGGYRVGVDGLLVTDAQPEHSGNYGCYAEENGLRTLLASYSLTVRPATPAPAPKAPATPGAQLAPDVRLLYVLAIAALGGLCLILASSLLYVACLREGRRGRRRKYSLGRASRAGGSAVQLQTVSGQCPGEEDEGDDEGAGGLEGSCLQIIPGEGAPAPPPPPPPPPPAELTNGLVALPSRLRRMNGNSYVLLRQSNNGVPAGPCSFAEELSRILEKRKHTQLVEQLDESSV
Chain of UniProt Q8TC12 (Q8TC12 whole entry, looked up): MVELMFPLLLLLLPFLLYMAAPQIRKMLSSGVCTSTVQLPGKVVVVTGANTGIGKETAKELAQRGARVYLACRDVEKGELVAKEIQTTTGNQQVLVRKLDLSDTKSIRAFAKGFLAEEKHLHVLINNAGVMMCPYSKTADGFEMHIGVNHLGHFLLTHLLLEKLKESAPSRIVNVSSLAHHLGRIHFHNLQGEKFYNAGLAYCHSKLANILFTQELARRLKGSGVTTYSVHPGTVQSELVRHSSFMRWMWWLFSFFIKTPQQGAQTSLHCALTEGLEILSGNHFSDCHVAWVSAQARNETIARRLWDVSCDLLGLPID
Chain of UniProt Q9Y225 (Q9Y225 whole entry, looked up): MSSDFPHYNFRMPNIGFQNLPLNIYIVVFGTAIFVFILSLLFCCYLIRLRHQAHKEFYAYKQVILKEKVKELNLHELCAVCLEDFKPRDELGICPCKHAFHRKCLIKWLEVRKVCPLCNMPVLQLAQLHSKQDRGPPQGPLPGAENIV
Chain of UniProt Q8TEB9 (Q8TEB9 whole entry, looked up): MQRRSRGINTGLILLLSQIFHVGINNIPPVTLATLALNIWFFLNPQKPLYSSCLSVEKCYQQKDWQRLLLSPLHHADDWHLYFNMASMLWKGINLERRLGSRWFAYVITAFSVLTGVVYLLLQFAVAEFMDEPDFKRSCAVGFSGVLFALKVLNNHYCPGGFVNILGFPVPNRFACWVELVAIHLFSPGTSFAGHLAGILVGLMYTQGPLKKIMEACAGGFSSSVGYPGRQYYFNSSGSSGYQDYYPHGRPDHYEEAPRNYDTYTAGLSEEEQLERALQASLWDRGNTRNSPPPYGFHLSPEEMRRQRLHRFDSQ

Compound in the first test: C#Cc1cccc(Nc2ncnc3cc(OCCOC)c(OCCOC)cc23)c1 [erlotinib]
The experiment in a line: log2 fold change, soluble protein after heating vs DMSO (PISA); higher = thermal stabilisation; K562 lysate, 10 uM; active = over 0.2 and 3.5 SD of the protein, either way, in both replicates (recomputed). In a few lines: (§1)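 Following dounce homogenisation of K562 pellets in PBS pH 7.4 with 1 mM MgCl2, crude extract at 1 mg/mL protein was incubated for 30 min with 10 μM compound. Aliquots were then heated for 3 min over 48°C-58°C and pooled, NP-40 was added to 0.5% at 4°C, and soluble protein was recovered as the supernatant at 21,000xg for 90 min. Channel-sum-equalised TMTpro 16plex LC-MS/MS quantified this protein. Each value, from duplicates, is a log-two fold change in thermal stability relative to solvent controls.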
Take RXRA (UniProt P19793): the log2 fold change is 0.102.

Regarding RDH11 (UniProt Q8TC12), the log2 fold change is 0.018.

Turning to RHOU (UniProt Q7L0Q8), the log2 fold change is -0.052.

With RYR1 (UniProt P21817), the log2 fold change was -0.077.

Turning to RNF2 (UniProt Q99496), the log2 fold change is 0.061.

In the case of RAD54L (UniProt Q92698), the log2 fold change was -0.026.

For RPS6KA3 (UniProt P51812), the log2 fold change was -0.04.

Turning to RNPC3 (UniProt Q96LT9), the log2 fold change is 0.004.

Consider ROBO2 isoform 3 (UniProt Q9HCK4), for which the log2 fold change is 0.042.

As for RNF24 isoform 2 (UniProt Q9Y225), the log2 fold change is -0.146.

Consider SCNM1 (UniProt Q9BWG6), for which the log2 fold change was 0.045.

Regarding RMI2 (UniProt Q96E14), the log2 fold change was 0.051.

As for RNF170 (UniProt Q96K19), the log2 fold change is 0.062.

With SEMA4G isoform 2 (UniProt Q9NTN9), the log2 fold change was 0.005.

Take QSER1, A0A3B3IRW6: the log2 fold change is -0.056.

Regarding S100A6 (UniProt P06703), the log2 fold change is 0.045.

Take SERAC1 (UniProt Q96JX3): the log2 fold change was 0.004.

Regarding RNF17 (UniProt Q9BXT8), the log2 fold change was -0.055.

SATB2 (UniProt Q9UPW6): the log2 fold change is -0.019.

As for RPS6KA5 (UniProt O75582), the log2 fold change was -0.036.

Compound in a further test: C/C(=N\NC(=O)C1=CC(=CC=C1)S(=O)(=O)N2CCOCC2)/C3=C(C=CC(=C3)Cl)O
The description is as above. The method, boiled down: as §1
For SELENOK (UniProt Q9Y6D0), the log2 fold change was -0.075.

With RDH11 (UniProt Q8TC12), the log2 fold change is 0.087.

For RHOU (UniProt Q7L0Q8), the log2 fold change was 0.07.

For RNF2 (UniProt Q99496), the log2 fold change is -0.088.

Regarding SAP30 (UniProt O75446), the log2 fold change is 0.06.

For the target RPS6KA3 (UniProt P51812), the log2 fold change is -0.003.

RUFY2 isoform 1 (UniProt Q8WXA3): the log2 fold change is -0.117.

Turning to RMI2 (UniProt Q96E14), the log2 fold change was -0.246.

With RNF170 (UniProt Q96K19), the log2 fold change is -0.018.

SEMA4G isoform 2 (UniProt Q9NTN9): the log2 fold change was -0.137.

For QSER1, A0A3B3IRW6, the log2 fold change was 0.025.

Turning to S100A6 (UniProt P06703), the log2 fold change was 0.346.

With SATB2 (UniProt Q9UPW6), the log2 fold change is -0.044.

For the target RPS6KA5 (UniProt O75582), the log2 fold change was -0.161.

For RAD17 (UniProt O75943), the log2 fold change is 0.005.

As to RHBDD1 (UniProt Q8TEB9), the log2 fold change was -0.476.
